Test results reported in paper PMC7862700, “An all-to-all approach to the identification of sequence-specific readers for epigenetic DNA modifications on cytosine”.

Tests used:
Assay in all cases: DAPPL (digital affinity profiling via proximity ligation, sequencing); 10 mM Tris-HCl pH 7.5, 50 mM NaCl, 1 mM DTT, 4% glycerol, room temperature, 30 min; GST-TFs on glutathione beads, 16-mer random dsDNA library, 0.1% formaldehyde crosslink after washing; high values mean tight binding
FLI1 = biological target: T1, FLI1 (Homo sapiens, UniProt Q01543 1-452); settings: protein: recombinant; tags: N-terminal GST; dsDNA, one strand shown
T1 sequence: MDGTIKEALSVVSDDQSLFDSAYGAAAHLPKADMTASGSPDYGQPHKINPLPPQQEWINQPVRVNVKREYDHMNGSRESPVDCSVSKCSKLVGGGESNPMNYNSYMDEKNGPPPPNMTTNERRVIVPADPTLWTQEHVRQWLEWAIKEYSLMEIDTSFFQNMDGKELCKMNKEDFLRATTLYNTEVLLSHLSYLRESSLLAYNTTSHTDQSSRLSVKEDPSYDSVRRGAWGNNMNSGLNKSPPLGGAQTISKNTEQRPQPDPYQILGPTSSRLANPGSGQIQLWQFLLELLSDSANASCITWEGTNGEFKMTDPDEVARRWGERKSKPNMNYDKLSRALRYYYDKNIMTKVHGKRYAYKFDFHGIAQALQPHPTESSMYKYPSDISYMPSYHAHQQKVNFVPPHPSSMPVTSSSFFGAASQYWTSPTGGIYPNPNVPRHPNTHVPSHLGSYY
Summary of the method: (§1)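 After expression in yeast as GST fusions, human transcription factors were bound to glutathione beads, DNA-barcoded and mixed with a tag-only sample. The pools were incubated with 200 nmole of a 16-mer random double-stranded DNA library in Tris/NaCl/DTT/glycerol buffer (30 min, room temperature), washed and crosslinked with 0.1% formaldehyde. Proximity ligation with BsaI/T4 ligase ran for 1 h at 37 °C, before PCR amplification and sequencing on an Illumina NextSeq500. Binding signal is a hexamer's read frequency for a factor divided by its frequency for the tag-only sample.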

ELK1 = biological target: T2, ELK1 (Homo sapiens, UniProt P19419 1-428); settings: protein: recombinant; tags: N-terminal GST; dsDNA, one strand shown
T2 sequence: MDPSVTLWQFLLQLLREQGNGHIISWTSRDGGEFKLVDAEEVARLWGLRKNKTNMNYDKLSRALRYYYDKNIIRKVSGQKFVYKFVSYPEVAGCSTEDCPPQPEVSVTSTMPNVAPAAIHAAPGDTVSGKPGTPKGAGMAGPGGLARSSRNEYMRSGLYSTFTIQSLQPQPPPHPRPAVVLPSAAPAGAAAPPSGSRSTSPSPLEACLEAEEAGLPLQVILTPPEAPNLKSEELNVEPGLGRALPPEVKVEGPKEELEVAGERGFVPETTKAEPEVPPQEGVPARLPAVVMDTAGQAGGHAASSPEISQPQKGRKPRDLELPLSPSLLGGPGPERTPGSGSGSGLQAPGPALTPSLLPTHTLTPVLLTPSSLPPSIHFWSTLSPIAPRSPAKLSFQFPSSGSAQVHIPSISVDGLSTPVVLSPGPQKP
Summary of the method: as §1

GABPA = biological target: T3, GABPA (Homo sapiens, UniProt Q06546 1-454); settings: protein: recombinant; tags: N-terminal GST; dsDNA, one strand shown
T3 sequence: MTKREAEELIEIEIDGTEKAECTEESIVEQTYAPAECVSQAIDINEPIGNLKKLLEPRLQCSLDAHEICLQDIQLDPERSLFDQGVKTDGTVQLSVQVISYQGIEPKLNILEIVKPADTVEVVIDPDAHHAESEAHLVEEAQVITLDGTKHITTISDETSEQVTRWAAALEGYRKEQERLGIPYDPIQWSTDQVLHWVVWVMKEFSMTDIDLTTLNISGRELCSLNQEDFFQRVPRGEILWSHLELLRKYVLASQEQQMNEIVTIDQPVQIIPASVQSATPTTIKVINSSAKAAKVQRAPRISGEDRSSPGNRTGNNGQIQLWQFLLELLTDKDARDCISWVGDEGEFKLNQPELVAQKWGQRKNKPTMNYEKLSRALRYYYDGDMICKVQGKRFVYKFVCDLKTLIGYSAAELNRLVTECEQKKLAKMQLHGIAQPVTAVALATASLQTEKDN
Summary of the method: as §1

ERG = biological target: T4, ERG (Homo sapiens, UniProt P11308 1-479); settings: protein: recombinant; tags: N-terminal GST; dsDNA, one strand shown
T4 sequence: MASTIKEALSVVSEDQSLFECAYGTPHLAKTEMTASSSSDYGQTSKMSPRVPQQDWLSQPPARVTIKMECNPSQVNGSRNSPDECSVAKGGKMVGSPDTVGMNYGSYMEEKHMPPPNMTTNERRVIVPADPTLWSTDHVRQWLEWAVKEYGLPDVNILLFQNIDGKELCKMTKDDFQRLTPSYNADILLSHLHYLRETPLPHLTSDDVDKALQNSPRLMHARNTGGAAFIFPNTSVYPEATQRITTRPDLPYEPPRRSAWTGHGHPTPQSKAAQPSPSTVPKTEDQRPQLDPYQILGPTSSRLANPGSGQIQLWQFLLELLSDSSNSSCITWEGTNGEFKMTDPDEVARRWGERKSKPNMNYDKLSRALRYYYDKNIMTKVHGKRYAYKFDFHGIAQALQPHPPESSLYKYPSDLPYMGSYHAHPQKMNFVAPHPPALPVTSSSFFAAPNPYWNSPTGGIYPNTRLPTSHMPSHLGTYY
Summary of the method: as §1

ELF1 = ELF1 (Homo sapiens, UniProt P32519 1-619); settings: protein: recombinant; tags: N-terminal GST; dsDNA, one strand shown
Sequence of ELF1 (P32519 whole entry): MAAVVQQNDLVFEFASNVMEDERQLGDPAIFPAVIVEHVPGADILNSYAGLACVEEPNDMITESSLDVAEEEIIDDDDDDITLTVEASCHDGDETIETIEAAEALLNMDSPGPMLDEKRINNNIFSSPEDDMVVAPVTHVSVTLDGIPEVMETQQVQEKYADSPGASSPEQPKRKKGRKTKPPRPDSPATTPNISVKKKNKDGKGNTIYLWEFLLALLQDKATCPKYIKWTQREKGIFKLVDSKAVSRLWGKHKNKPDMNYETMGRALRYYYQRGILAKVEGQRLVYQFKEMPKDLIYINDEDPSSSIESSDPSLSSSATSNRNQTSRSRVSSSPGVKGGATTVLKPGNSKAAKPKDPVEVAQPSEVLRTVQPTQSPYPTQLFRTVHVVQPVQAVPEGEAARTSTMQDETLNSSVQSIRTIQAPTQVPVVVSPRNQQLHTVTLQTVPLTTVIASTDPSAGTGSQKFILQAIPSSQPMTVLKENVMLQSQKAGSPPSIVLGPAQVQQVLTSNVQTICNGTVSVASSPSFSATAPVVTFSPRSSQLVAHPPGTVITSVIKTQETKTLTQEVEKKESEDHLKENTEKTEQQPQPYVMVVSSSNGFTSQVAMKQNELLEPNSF
Summary of the method: as §1

SPI1 = SPI1 (Homo sapiens, UniProt P17947 1-270); settings: protein: recombinant; tags: N-terminal GST; dsDNA, one strand shown
Summary of the method: as §1

SPIB = SPIB (Homo sapiens, UniProt Q01892 1-262); settings: protein: recombinant; tags: N-terminal GST; dsDNA, one strand shown
Sequence of SPIB (Q01892 whole entry): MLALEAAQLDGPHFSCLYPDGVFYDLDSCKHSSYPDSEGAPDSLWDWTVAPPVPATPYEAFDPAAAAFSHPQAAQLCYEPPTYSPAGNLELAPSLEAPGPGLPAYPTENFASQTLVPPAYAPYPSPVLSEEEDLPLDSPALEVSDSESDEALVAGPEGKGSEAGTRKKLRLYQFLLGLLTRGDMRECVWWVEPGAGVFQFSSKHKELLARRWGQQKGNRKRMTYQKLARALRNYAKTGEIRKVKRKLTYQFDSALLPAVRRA
Summary of the method: as §1

ELK3 = biological target: T5, ELK3 (Homo sapiens, UniProt P41970 1-407); settings: protein: recombinant; tags: N-terminal GST; dsDNA, one strand shown
T5 sequence: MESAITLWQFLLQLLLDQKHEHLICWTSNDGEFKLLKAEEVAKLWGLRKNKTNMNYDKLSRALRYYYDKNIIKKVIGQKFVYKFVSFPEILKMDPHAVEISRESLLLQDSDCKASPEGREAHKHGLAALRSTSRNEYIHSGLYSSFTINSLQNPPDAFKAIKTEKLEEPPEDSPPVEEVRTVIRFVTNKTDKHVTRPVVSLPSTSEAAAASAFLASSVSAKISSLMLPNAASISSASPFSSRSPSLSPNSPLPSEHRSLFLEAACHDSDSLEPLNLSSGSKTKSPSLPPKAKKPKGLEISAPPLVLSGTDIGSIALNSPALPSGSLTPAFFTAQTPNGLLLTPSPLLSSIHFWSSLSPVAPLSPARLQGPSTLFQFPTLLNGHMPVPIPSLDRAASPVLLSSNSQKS
Summary of the method: as §1

FEV = biological target: T6, FEV (Homo sapiens, UniProt Q99581 1-238); settings: protein: recombinant; tags: N-terminal GST; dsDNA, one strand shown
T6 sequence: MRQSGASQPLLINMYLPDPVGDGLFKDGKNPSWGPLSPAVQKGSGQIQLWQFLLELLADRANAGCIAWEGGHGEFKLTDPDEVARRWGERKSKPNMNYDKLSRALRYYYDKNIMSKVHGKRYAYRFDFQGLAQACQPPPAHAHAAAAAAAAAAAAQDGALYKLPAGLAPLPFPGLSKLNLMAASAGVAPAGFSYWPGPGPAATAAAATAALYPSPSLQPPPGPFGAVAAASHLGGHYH
Summary of the method: as §1

ETV5 = ETV5 (Homo sapiens, UniProt P41161 1-510); settings: protein: recombinant; tags: N-terminal GST; dsDNA, one strand shown
Sequence of ETV5 (P41161 whole entry): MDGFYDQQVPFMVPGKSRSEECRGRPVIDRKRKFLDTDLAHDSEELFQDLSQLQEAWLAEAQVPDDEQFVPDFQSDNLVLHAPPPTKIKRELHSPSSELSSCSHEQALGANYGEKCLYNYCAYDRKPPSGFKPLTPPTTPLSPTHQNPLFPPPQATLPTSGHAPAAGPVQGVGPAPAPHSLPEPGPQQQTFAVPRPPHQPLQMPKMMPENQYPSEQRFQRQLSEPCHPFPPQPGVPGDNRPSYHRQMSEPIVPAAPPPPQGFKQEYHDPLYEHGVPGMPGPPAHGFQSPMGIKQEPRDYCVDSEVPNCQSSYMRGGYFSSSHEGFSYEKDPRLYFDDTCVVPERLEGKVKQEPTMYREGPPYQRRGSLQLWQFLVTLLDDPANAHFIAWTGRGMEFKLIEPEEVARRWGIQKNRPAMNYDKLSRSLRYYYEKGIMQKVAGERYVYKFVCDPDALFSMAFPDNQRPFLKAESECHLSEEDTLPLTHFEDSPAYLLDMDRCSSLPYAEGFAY
Summary of the method: as §1

HSF1 = HSF1 (Homo sapiens, UniProt Q00613 1-529); settings: protein: recombinant; tags: N-terminal GST; chain copies: 3; dsDNA, one strand shown
Sequence of HSF1 (Q00613 whole entry): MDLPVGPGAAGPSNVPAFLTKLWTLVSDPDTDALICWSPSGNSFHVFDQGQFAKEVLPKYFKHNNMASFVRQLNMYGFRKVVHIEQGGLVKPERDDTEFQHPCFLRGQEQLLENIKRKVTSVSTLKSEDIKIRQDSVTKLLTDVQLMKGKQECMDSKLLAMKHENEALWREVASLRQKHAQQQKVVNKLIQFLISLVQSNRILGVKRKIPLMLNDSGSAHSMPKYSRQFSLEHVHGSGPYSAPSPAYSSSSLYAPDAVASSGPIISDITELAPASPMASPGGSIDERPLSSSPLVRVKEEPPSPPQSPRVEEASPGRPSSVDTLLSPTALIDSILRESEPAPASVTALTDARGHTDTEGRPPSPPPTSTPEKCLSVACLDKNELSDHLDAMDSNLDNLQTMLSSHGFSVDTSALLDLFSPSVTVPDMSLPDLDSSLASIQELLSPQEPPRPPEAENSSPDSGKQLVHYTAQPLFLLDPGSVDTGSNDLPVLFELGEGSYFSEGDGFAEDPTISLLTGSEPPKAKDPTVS
Summary of the method: as §1

SPIC = biological target: T7, SPIC (Homo sapiens, UniProt Q8N5J4 1-248); settings: protein: recombinant; tags: N-terminal GST; dsDNA, one strand shown
T7 sequence: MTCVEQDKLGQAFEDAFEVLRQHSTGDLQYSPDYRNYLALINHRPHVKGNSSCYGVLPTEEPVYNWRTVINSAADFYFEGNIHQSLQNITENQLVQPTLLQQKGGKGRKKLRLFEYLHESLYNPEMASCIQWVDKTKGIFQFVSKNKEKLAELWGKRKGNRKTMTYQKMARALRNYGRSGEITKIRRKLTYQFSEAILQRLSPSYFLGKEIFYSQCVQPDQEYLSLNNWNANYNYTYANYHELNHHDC
Summary of the method: as §1

ELF4 = ELF4 (Homo sapiens, UniProt Q99607 1-663); settings: protein: recombinant; tags: N-terminal GST; dsDNA, one strand shown
Sequence of ELF4 (Q99607 whole entry): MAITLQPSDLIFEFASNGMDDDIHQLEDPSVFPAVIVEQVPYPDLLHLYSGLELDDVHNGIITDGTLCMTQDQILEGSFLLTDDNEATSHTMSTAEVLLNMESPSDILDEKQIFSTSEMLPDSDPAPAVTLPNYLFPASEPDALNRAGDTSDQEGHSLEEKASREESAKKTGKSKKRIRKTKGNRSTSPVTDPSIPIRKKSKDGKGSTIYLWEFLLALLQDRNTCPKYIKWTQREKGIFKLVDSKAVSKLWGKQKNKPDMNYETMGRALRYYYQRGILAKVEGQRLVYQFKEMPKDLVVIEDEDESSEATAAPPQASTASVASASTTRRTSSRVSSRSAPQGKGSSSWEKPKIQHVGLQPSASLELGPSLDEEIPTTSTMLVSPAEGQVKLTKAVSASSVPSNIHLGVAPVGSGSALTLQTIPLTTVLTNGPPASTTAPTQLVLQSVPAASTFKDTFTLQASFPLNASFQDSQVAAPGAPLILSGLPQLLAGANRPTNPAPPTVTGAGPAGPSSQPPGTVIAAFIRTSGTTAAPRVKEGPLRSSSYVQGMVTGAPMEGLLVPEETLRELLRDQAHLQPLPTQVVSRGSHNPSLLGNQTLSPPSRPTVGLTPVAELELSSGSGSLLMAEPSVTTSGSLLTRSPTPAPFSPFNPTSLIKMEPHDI
Summary of the method: as §1

ELK4 = biological target: T8, ELK4 (Homo sapiens, UniProt P28324-2 1-405); settings: protein: recombinant; tags: N-terminal GST; dsDNA, one strand shown
T8 sequence: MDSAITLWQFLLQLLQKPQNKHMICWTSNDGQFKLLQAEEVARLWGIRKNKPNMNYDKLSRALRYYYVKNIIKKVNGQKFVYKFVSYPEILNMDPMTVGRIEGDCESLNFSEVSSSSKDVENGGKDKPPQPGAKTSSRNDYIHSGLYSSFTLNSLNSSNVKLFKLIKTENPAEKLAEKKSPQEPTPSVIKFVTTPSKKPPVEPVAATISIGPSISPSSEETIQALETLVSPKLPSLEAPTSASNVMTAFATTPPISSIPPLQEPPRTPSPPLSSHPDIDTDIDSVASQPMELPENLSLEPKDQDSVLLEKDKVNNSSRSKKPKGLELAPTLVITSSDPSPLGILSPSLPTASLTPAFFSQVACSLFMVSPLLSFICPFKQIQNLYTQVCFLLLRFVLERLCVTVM
Summary of the method: as §1

ELF3 = biological target: T9, ELF3 (Homo sapiens, UniProt P78545 1-371); settings: protein: recombinant; tags: N-terminal GST; dsDNA, one strand shown
T9 sequence: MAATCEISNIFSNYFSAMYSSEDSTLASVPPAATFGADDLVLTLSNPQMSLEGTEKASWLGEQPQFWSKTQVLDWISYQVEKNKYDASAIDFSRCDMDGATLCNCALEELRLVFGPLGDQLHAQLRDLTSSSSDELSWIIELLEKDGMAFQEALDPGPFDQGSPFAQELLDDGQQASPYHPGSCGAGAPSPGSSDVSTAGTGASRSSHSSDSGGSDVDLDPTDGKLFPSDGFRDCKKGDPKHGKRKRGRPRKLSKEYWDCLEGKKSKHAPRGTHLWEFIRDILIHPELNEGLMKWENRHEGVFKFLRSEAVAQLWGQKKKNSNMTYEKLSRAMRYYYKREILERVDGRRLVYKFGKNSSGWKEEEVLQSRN
Summary of the method: as §1

CRX = CRX (Homo sapiens, UniProt O43186 1-299); settings: protein: recombinant; tags: N-terminal GST; dsDNA, one strand shown
Sequence of CRX (O43186 whole entry): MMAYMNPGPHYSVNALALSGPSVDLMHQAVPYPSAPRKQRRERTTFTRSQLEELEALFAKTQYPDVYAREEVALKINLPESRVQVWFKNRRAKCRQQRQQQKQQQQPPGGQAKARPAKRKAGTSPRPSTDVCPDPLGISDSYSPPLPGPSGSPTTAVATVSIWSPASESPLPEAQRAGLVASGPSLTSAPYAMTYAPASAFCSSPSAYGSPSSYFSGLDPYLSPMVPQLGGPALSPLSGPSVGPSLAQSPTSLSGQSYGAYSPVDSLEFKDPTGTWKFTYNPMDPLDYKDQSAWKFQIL
Summary of the method: as §1

ETV1 = ETV1 (Homo sapiens, UniProt P50549 1-477); settings: protein: recombinant; tags: N-terminal GST; dsDNA, one strand shown
Sequence of ETV1 (P50549 whole entry): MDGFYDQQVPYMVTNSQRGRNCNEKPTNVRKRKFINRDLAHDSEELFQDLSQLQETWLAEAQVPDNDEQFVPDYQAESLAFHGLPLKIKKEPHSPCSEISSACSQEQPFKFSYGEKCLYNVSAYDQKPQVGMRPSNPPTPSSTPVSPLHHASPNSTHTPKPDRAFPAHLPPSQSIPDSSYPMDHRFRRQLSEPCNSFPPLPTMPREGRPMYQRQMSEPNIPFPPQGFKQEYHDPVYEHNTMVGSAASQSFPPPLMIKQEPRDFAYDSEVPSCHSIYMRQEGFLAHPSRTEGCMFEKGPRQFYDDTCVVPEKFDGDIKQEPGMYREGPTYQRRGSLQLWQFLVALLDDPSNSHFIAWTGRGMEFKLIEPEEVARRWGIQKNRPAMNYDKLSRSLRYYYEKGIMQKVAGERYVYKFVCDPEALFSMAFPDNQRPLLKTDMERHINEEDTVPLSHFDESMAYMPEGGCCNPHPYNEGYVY
Summary of the method: as §1

With CGATCA the binding signal (FLI1) was 1.15 fold enrichment (6-mer frequency, TF over GST control), the binding signal (ELK1) was 1.13 fold enrichment (6-mer frequency, TF over GST control) and the binding signal (GABPA) was 1.15 fold enrichment (6-mer frequency, TF over GST control). For the same sequence, the binding signal (ERG) was 1.07 fold enrichment (6-mer frequency, TF over GST control), the binding signal (ELF1) was 1.2 fold enrichment (6-mer frequency, TF over GST control) and the binding signal (SPI1) was 1.02 fold enrichment (6-mer frequency, TF over GST control). For the same sequence, the binding signal (SPIB) was 1.06 fold enrichment (6-mer frequency, TF over GST control), the binding signal (ELK3) was 1.23 fold enrichment (6-mer frequency, TF over GST control) and the binding signal (FEV) was 1.04 fold enrichment (6-mer frequency, TF over GST control). The binding signal (ETV5) was 1.03 fold enrichment (6-mer frequency, TF over GST control), the binding signal (HSF1) was 1.22 fold enrichment (6-mer frequency, TF over GST control) and the binding signal (SPIC) was 1.06 fold enrichment (6-mer frequency, TF over GST control). For the same sequence, the binding signal (ELF4) was 1.06 fold enrichment (6-mer frequency, TF over GST control), the binding signal (ELK4) was 1.07 fold enrichment (6-mer frequency, TF over GST control) and the binding signal (ELF3) was 1.07 fold enrichment (6-mer frequency, TF over GST control). For the same sequence, the binding signal (CRX) was 1.16 fold enrichment (6-mer frequency, TF over GST control) and the binding signal (ETV1) was 1.04 fold enrichment (6-mer frequency, TF over GST control).
